Reference: ChEMBL document CHEMBL4808148, “HDAC6 screening dataset using tau-based substrate in an enzymatic assay yields selective inhibitors and activators” (2021)
Out of some 5,600 compounds screened, about 150 (2.7%) showed an effect of 50% or more. The full list was thinned out, with strong results kept by preference.

Each compound was assayed against T1, Protein deacetylase HDAC6 (Homo sapiens) (UniProt Q9UBN7). Details: at 10 µM.
T1 sequence (whole entry): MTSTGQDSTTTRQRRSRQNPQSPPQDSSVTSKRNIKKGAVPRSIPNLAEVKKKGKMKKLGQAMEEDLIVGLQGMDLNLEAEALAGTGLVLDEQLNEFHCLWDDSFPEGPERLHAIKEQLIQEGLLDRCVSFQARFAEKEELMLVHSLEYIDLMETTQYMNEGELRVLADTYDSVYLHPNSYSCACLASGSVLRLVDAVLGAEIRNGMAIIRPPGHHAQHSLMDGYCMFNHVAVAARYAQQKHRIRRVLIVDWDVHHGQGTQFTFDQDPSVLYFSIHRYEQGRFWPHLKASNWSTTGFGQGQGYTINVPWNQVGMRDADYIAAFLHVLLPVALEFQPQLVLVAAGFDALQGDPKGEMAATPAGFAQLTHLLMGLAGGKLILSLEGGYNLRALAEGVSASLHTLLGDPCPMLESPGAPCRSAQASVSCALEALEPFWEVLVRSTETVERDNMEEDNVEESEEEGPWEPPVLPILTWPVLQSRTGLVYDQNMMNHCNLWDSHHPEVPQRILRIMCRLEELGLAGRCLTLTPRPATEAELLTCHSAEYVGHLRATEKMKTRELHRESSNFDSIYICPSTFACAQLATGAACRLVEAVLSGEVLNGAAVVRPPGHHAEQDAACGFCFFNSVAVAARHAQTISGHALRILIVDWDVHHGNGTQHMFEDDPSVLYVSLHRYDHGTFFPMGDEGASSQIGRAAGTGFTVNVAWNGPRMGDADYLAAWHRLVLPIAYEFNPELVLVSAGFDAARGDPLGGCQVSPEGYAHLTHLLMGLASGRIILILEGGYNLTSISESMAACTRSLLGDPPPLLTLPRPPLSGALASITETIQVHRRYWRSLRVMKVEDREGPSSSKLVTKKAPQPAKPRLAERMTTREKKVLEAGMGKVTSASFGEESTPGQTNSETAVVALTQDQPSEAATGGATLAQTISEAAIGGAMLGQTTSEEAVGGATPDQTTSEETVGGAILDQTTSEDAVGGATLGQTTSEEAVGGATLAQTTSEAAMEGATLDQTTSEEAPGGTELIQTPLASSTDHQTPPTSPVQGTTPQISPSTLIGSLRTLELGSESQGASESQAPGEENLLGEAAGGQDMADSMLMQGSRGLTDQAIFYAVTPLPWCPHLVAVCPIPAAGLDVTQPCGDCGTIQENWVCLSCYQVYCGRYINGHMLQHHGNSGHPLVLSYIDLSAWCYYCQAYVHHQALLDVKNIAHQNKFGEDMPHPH
For `CCN(CC)Cc1ccc(Nc2ccnc3cc(Cl)ccc23)cc1O`, the inhibition was 0.37%. Compound `CCCCc1nc(-c2ccc(OCCCN(CC)CC)cc2)cn1-c1ccc(Oc2ccc(Cl)cc2)cc1` has an inhibition of 9.56%. `CCNC(=O)/C=C/c1cccc(Br)c1` showed an inhibition of 11.1%. Compound `O=C1C[C@@H](c2ccccc2)Oc2cc(O)cc(O)c21` has an inhibition of 4%. For `COc1cccc(/C=N/C=N/c2cccc(OC)c2)c1`, the inhibition was 89.1%. `CCc1c(C(=O)Nc2cc(S(=O)(=O)N(CC)CC)ccc2O)[nH]c(C)c1C(C)=O` showed an inhibition of -2.94%. `O=C1NC(=O)/C(=C/c2ccc3c(c2)OC(F)(F)O3)S1` was tested, and the inhibition was -1.91%. `COc1ccc(-c2c(C)c(C(=O)NN3CCCCC3)nn2-c2ccc(Cl)cc2Cl)cc1` gave an inhibition of 3.52%. For `Cc1c(CN2CCN(C(=O)[C@H](C)O)CC2)sc2c(N3CCOCC3)nc(-c3cnc(N)nc3)nc12`, the inhibition was -2.64%. `O=C(O)CCCCCCCC(=O)O` was tested, and the inhibition was 0.37%. In the case of `Cc1nc(C#Cc2ccnc(Cl)c2)c(C)n1-c1ccc(F)cc1`, the inhibition is reported as -3.13%. In the case of `C/C(=N\c1ccccc1N)c1c(C)cc(=O)n(O)c1O`, the inhibition is reported as 2.45%. `CCCCNc1ncc2c(-c3ccc(CN4CCN(C)CC4)cc3)cn([C@H]3CC[C@H](O)CC3)c2n1` showed an inhibition of 5.61%. For `C[C@@]1(F)[C@H](O)[C@@H](CO)O[C@H]1n1ccc(N)nc1=O`, the inhibition was -2.29%. `Nc1ccn([C@@H]2O[C@@](CO)(CCl)[C@@H](O)[C@H]2F)c(=O)n1` was tested, and the inhibition was -1.66%. Work on `Clc1cccc(/C=N/C=N/c2cccc(Cl)c2)c1` yielded an inhibition of 1.42%. `CCNC(=O)NS(=O)(=O)c1sc(CC(C)C)cc1-c1ccc(Cn2c(-c3ccccc3)nc(OC)c2C=O)cc1` gave an inhibition of -1.89%. Compound `Nc1n[nH]c2nc3ccccc3nc12` has an inhibition of 33.5%. With `COc1cc2c(NC3CCN(C4CCCCC4)CC3)nc(N3CCCN(C(C)C)CC3)nc2cc1OCCCN1CCCCC1` the inhibition was -8.06%. `O=C1c2ccccc2C(=O)C1c1ccc(Br)cc1` showed an inhibition of 86.8%. `CC(=O)CC(=O)O` was tested, and the inhibition was -2.94%. `COc1ccc(C(C)=O)c(O)c1` showed an inhibition of 0.72%.
